Measured values published in the supplement of paper PMC11732987, “Enantioselective OTUD7B fragment discovery through chemoproteomics screening and high-throughput optimisation” (Communications Chemistry, 2025).

Legend:
Assay in all cases: log2 ratio of Biotin-Ahx-Ub-VS probe labelling (fragment/DMSO); higher = less target engagement (more negative = stronger competition), active = hit call of the paper (q ≤ 0.05, log2 ratio ≤ -1)
Conditions in all cases: compound concentration: 200 uM; treatment time: 3 h
ALG13 = target: T1, ALG13 (UniProt Q9NP73)
T1 sequence (whole entry): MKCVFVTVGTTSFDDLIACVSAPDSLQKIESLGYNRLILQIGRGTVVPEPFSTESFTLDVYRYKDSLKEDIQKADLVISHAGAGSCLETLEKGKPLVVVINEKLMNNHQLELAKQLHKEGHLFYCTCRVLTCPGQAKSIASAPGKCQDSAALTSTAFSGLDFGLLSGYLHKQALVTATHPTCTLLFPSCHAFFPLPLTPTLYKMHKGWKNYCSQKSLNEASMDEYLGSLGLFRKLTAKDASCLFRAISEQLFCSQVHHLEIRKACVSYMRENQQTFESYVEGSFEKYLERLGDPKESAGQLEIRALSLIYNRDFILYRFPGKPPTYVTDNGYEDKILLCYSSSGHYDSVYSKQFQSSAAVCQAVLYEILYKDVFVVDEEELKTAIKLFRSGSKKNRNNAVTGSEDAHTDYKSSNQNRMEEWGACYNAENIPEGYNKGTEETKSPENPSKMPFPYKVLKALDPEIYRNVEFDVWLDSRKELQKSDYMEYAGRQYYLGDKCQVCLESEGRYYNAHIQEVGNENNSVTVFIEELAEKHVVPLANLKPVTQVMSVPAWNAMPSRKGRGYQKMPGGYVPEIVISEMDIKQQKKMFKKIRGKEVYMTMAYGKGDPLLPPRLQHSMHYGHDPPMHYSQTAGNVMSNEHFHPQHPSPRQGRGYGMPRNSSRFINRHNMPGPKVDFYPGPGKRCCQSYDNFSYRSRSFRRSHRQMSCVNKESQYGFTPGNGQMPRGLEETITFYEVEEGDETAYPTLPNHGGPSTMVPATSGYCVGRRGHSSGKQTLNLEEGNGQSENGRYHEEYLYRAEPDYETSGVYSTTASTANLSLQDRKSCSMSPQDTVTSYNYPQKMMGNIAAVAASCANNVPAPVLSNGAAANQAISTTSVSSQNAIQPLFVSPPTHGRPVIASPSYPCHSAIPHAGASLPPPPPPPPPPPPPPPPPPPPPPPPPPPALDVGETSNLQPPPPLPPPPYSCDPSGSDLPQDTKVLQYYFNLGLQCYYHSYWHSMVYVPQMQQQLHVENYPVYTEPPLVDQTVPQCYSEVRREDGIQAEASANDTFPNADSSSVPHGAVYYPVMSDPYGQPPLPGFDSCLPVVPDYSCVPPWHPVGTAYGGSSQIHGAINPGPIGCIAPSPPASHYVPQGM
In short: (§1)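 HEK293T lysate (495 µg per sample, in Tris/CHAPS/IGEPAL buffer with protease inhibitors) was exposed in triplicate for 3 h to fragment at 200 µM or to vehicle, then to Biotin-Ahx-Ub-VS at 0.5 µM final for 1 h. Labelled DUBs were enriched on NeutrAvidin, digested with LysC and trypsin, and analysed by diaPASEF LC-MS/MS. Spectronaut label-free quantities were normalised to the global median, and values are average log2 ratios of fragment over vehicle from an unpaired t-test. Only proteins with ≥2 unique peptides were used.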

ATXN3 = ATXN3 (UniProt P54252)
Chain of ATXN3 (P54252 whole entry): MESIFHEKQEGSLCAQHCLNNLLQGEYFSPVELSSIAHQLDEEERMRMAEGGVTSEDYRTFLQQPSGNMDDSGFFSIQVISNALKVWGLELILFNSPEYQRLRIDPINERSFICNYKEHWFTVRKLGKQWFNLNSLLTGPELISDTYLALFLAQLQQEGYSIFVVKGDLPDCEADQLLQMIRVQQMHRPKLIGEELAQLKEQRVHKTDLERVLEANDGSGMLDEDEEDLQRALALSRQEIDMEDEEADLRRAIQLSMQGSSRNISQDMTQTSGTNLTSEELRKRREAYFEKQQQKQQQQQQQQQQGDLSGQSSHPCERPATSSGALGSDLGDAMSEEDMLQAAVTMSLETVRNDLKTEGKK
In short: as §1

BAP1 = target: T2, BAP1 (UniProt Q92560)
T2 sequence (whole entry): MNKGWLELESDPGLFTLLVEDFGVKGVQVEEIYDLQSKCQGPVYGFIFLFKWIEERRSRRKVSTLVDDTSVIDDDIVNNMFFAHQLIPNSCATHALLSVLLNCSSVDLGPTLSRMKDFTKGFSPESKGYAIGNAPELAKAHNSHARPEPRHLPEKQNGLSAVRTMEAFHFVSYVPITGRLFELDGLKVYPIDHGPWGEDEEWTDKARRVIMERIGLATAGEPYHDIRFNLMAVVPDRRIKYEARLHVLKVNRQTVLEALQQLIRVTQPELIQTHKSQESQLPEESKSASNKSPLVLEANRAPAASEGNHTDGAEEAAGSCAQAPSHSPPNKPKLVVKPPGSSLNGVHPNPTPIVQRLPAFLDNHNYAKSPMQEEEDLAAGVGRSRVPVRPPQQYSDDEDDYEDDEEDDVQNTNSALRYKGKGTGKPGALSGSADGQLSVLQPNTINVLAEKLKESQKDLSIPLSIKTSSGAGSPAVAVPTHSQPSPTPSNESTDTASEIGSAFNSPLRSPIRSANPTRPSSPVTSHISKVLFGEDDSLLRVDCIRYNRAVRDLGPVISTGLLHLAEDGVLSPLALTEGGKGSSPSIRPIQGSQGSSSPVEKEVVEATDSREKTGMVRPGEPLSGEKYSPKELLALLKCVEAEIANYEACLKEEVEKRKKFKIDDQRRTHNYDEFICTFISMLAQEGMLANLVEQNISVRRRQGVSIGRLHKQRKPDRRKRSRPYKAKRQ
In short: as §1

EIF3F = EIF3F (UniProt O00303)
Chain of EIF3F (O00303 whole entry): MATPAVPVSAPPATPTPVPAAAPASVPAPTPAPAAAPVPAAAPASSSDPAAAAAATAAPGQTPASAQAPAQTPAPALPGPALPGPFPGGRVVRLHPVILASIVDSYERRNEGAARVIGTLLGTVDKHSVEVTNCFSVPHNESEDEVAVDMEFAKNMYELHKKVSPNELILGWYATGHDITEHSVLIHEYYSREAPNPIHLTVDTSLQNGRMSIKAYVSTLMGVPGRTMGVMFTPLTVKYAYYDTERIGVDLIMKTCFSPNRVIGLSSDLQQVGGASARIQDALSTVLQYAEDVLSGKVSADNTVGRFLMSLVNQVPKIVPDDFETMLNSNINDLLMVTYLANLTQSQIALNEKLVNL
In short: as §1

EIF3H = EIF3H (UniProt O15372)
Chain of EIF3H (O15372 whole entry): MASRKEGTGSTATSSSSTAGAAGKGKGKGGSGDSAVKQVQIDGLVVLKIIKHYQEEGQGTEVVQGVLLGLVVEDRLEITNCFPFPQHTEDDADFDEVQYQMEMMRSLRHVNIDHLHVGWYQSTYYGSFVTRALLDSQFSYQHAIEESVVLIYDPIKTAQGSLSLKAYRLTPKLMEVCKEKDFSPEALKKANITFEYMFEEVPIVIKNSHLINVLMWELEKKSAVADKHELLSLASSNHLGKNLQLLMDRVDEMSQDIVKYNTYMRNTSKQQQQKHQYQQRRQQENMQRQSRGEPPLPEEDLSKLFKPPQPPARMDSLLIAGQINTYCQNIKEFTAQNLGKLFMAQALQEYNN
In short: as §1

FAM105A = target: T3, FAM105A (UniProt Q9NUU6)
T3 sequence (whole entry): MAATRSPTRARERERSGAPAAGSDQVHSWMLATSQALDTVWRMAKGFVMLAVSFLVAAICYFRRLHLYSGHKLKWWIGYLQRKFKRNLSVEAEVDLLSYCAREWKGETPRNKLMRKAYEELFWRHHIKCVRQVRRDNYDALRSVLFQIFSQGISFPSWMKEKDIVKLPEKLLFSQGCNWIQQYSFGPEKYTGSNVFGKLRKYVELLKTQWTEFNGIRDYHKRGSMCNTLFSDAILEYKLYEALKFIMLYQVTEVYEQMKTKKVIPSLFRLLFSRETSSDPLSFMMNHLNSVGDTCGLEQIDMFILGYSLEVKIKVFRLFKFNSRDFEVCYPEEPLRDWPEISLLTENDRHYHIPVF
In short: as §1

OTUB1 = OTUB1 (UniProt Q96FW1)
Chain of OTUB1 (Q96FW1 whole entry): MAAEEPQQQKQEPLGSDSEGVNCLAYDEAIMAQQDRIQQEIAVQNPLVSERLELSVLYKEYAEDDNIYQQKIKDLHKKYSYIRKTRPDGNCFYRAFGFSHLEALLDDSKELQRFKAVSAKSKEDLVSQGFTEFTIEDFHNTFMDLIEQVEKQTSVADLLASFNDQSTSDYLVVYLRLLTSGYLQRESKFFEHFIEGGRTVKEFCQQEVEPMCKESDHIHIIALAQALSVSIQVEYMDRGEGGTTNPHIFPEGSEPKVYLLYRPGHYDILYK
In short: as §1

OTUD4 = target: T4, OTUD4 (UniProt Q01804)
T4 sequence (whole entry): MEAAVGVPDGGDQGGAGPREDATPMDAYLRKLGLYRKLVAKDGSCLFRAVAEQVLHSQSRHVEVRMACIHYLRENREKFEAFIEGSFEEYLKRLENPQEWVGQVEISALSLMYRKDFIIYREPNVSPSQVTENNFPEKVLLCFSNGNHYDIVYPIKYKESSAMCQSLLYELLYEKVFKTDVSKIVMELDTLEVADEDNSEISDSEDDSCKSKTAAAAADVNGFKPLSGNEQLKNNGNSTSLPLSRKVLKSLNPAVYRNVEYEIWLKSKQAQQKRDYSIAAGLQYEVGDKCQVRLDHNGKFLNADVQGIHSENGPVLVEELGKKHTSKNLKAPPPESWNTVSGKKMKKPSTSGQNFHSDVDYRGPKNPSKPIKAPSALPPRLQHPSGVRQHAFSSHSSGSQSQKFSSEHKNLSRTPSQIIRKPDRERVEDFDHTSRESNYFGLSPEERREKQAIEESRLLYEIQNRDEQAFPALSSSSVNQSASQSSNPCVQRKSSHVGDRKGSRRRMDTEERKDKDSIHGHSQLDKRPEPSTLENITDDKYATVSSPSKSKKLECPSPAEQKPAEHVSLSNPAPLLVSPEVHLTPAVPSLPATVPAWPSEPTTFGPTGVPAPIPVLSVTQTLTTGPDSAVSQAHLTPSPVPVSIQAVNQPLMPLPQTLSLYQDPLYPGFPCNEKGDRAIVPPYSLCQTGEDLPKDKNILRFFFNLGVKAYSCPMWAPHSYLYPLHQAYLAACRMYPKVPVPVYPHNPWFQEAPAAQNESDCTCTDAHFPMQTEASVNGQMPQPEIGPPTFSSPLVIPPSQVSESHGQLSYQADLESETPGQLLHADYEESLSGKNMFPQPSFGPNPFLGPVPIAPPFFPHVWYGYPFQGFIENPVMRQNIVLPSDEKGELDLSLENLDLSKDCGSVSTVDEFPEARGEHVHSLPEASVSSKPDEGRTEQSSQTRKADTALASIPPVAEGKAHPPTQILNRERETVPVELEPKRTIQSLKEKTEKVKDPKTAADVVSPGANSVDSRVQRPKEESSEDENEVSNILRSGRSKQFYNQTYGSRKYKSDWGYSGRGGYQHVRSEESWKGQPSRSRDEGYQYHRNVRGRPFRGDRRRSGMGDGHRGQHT
In short: as §1

OTUD5 = target: T5, OTUD5 (UniProt Q96G74)
T5 sequence (whole entry): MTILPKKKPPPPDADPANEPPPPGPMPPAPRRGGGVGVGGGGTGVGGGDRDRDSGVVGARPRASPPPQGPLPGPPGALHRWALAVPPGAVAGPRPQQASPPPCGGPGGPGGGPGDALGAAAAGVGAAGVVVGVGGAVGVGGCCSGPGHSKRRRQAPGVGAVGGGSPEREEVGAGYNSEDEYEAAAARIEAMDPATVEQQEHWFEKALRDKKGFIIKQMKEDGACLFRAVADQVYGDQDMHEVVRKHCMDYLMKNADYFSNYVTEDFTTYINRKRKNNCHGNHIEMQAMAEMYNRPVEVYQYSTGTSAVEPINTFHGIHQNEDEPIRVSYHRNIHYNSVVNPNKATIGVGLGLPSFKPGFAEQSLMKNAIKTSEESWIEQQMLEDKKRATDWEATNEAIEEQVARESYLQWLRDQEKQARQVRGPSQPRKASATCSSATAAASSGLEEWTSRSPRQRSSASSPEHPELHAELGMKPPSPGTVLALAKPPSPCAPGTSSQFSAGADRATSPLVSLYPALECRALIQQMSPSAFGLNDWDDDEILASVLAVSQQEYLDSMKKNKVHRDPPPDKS
In short: as §1

Measured: log2 ratio of Biotin-Ahx-Ub-VS probe labelling

Cc1ccc(CN(C)C(=O)CCl)o1
inactive: ALG13 0.042 | ATXN3 -0.103 | BAP1 -0.4 | EIF3F -0.0182 | EIF3H -0.047 | FAM105A 0.277 | OTUB1 0.103 | OTUD4 0.05 | OTUD5 -0.308
